Active and inactive are the calls of the source.
Assays:
[1] = binders of probe aFSTL3 on microarray, primary screen, stem cell growth factor project, biochemical, small-molecule microarray, fluorescence 635/667 (AID 1064); conditions: higher = more signal;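 note: measures binding of the biotinylated anti-FSTL3 antibody to printed compounds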
[2] = binders from COS7 lysate, DM2A8 probe, primary screen, torsin A project, cell lysate, small-molecule microarray, fluorescence 635/667 (AID 1065); conditions: higher = more signal, COS7 lysate expressing mutant human TOR1A
[3] = binders of probe aFGF2 on microarray, primary screen, stem cell growth factor project, biochemical, small-molecule microarray, fluorescence 635/667 (AID 1067); conditions: higher = more signal;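 note: measures binding of biotinylated aFGF2 protein to printed compounds on slides; z-score merges feature fluorescence and signal-to-noise across triplicate slides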
[4] = binders of probe aFGF10 on microarray, primary screen, stem cell growth factor project, biochemical, small-molecule microarray, fluorescence 635/667 (AID 1071); conditions: higher = more signal;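 note: score merges 667 nm spot intensity and signal to noise from triplicate slides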
[5] = biological target: Neurogenic locus notch homolog protein 2 (Homo sapiens) (UniProt Q04721); assay: Notch2 binders on small-molecule microarrays, primary screen, biochemical, small-molecule microarray, 635 nm fluorescence, stem cell growth factors (AID 1073); conditions: Notch2 binding, higher = more signal
Chain of Neurogenic locus notch homolog protein 2 (Homo sapiens) (Q04721 whole entry, looked up, canonical isoform): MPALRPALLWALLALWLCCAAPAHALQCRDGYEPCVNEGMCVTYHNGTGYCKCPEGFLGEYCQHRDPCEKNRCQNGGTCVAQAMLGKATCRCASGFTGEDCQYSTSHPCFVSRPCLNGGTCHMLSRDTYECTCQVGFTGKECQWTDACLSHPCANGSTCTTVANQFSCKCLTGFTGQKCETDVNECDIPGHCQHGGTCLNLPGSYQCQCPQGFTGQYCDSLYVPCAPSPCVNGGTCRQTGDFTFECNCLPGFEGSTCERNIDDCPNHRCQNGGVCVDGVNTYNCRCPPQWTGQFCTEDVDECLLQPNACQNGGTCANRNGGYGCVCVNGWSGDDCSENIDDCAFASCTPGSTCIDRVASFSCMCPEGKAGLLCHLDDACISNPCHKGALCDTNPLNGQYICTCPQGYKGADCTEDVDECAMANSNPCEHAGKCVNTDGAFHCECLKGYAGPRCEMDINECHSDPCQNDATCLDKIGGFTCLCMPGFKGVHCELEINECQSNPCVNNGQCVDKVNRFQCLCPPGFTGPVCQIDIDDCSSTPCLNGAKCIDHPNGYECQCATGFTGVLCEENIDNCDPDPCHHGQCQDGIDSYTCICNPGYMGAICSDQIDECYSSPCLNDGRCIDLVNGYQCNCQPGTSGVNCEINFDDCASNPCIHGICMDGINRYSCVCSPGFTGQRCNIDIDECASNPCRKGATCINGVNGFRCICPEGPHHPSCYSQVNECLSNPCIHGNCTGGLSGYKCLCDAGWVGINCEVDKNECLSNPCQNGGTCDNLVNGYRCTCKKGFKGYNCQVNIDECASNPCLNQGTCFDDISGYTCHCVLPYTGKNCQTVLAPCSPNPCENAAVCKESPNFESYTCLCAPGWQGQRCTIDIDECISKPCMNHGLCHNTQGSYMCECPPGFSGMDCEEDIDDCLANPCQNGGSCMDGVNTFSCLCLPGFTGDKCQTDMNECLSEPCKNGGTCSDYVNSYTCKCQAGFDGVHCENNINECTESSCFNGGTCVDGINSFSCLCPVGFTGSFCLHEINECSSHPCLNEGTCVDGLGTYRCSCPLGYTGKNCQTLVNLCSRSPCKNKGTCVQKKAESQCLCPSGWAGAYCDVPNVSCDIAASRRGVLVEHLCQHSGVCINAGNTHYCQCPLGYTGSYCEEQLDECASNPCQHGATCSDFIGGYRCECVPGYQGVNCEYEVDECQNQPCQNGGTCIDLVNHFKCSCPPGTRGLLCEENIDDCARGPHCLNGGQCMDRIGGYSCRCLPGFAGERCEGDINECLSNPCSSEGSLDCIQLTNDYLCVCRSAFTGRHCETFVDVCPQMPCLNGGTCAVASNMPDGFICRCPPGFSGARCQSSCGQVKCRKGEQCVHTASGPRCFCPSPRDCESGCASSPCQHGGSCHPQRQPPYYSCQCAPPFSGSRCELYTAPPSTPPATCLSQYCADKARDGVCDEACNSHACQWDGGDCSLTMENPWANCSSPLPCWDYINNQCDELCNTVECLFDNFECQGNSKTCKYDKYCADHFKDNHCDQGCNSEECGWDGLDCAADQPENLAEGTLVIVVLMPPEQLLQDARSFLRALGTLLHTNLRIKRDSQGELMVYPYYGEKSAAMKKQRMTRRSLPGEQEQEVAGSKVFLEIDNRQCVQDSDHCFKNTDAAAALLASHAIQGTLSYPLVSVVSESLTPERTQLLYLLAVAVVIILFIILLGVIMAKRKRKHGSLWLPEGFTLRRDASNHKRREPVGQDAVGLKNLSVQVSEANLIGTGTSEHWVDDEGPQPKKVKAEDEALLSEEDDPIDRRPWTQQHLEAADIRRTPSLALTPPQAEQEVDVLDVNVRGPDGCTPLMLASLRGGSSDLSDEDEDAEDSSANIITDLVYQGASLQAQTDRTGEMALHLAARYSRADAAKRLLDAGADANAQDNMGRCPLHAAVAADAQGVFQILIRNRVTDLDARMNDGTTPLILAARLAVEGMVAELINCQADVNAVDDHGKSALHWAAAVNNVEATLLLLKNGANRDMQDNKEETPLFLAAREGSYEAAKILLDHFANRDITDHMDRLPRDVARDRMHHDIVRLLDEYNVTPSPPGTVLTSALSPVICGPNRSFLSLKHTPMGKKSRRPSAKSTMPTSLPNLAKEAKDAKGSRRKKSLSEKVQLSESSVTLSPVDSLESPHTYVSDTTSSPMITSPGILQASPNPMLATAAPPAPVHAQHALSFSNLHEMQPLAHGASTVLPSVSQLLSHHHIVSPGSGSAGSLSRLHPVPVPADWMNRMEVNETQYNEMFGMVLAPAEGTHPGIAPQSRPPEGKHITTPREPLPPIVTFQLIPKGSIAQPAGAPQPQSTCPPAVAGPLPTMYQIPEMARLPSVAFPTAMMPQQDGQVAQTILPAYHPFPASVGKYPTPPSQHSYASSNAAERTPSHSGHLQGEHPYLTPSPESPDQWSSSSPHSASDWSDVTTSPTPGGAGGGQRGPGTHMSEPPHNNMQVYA

[6] = biological target: Pro-neuregulin-1, membrane-bound isoform (Homo sapiens) (UniProt Q02297); assay: NRG1 binders on small-molecule microarrays, primary screen, psychiatric disease protein project, biochemical, small-molecule microarray, fluorescence 635/667 (AID 1075); conditions: NRG1 binding, 635 nm fluorescence, higher = more signal;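 note: score combines 667 nm spot fluorescence with signal to noise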
Chain of Pro-neuregulin-1, membrane-bound isoform (Homo sapiens) (Q02297 whole entry, looked up, the tested form may be a part, canonical isoform): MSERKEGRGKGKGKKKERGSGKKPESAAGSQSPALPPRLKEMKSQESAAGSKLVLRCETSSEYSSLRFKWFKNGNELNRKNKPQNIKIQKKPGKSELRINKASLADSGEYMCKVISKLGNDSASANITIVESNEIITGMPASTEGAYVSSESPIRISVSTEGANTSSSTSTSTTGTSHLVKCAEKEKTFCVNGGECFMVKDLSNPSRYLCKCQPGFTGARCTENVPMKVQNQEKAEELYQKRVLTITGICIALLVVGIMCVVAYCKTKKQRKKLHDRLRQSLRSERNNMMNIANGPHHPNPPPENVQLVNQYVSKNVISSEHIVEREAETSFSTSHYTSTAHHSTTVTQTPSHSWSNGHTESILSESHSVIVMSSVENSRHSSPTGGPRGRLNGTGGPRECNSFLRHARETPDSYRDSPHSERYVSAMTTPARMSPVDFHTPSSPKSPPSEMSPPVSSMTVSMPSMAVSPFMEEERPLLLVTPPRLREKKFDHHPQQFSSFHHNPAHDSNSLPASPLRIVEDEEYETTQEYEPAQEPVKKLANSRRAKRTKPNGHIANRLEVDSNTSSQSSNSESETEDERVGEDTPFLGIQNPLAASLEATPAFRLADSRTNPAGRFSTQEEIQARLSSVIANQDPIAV

[7] = system: Neuregulin-1 EGF-like domain; assay: binders of neuregulin-1 EGF-like domain, primary screen, biochemical, small-molecule microarray, 635 nm fluorescence (AID 1081); conditions: small-molecule microarray binding, higher = more signal;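 note: binding of the protein to compounds printed on small-molecule microarray slides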
[8] = FRG1 promoter luciferase signal modulators, primary screen, FRG1 inhibition for FSHD, cell-based, C2C12 myotubes, firefly/Renilla luciferase, luminescence (AID 1084); conditions: higher = more signal, called active from +8 up or from −8 down
[9] = binders of probe aFST on microarray, primary screen, stem cell growth factor project, biochemical, small-molecule microarray, fluorescence 635/667 (AID 1086); conditions: higher = more signal;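 note: score merges 667 nm fluorescence with signal-to-noise of each printed compound spot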
[10] = binders of probe aHhip on microarray, primary screen, stem cell growth factor project, biochemical, small-molecule microarray, fluorescence 635/667 (AID 1087); conditions: higher = more signal;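 note: score merges spot fluorescence at 667nm with spot signal to noise ratio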

| Structure (SMILES) | composite z-score [1] | composite z-score [2] | composite z-score [3] | composite z-score [4] | composite z-score [5] | composite z-score [6] | composite z-score [7] | z-score [8] | composite z-score [9] | composite z-score [10] |
| --- | --- | --- | --- | --- | --- | --- | --- | --- | --- | --- |
| O=C(O)[C@H]1C[C@H]2C(=O)N3CCC[C@H]3C(=O)N2[C@H]1c1ccc(O)cc1 | 1.22 | -0.104 | -0.195 | -0.929 | -2.12 | -0.0857 | 0.804 | -0.305 (inactive) | -0.834 | 0.147 |
| O=C1NC(=O)C2C1C=CC(C(O)c1ccc(I)cc1)N2Nc1ccccn1 (stereo not given) | 0.193 | 0.142 | 0.0111 | -0.0668 | 0.599 | 1.71 | 0.725 | 0.63 (inactive) | -0.0237 | -0.0173 |
| COCCCNC(=O)[C@@]1(Cc2ccccc2CN=[N+]=[N-])N=C(c2ccc(OCCCO)cc2)O[C@H]1c1ccccc1CN=[N+]=[N-] | -0.152 | 0.321 | 0.154 | 0.916 | 1.27 | 1.96 | 1.11 | 0.399 (inactive) | 1.43 | -0.286 |
| O=C1OCC=C[C@H]2OC34C=CCN(Cn5nnc6ccccc65)C(=O)[C@H]3N(CCCCCO)C(=O)[C@@H]4[C@@H]12 (stereo not given in full) | 0.4 | -0.629 | -0.0069 | -0.138 | -0.637 | 2.53 | 1.16 | -0.564 (inactive) | -0.779 | -0.396 |
| COC(=O)c1c(CC[C@@H](CO)NC(=O)N[C@@H](Cc2ccccc2)Cn2cc(-c3ccccn3)nn2)oc(C(=O)N2CCOCC2)c1C(=O)OC | -0.39 | -0.451 | -0.0348 | 0.218 | 0.303 | -0.0149 | 0.734 | 0.183 (inactive) | 0.128 | -0.356 |
| CC#CC(=O)Oc1ccc(Br)cc1C=CC(=O)OCC | 0.559 | -0.422 | -0.0304 | 0.0178 | -0.497 | 0.334 | 1.34 | 0.128 (inactive) | 0.375 | 0.095 |
| CCOc1cc(C(O)C2C=CC3C(=O)N(c4ccccc4)C(=O)C3N2Nc2ccc(C(C)C)cc2)ccc1O (stereo not given) | 0.0696 | 0.201 | -0.0254 | 0.707 | 1.52 | 1.36 | 1.31 | 0.698 (inactive) | 1.17 | -0.0237 |
| O=C(CS)NCCCCCNC(=O)[C@H]1C[C@H]2C(=O)NCC(=O)N2[C@H]1c1ccc(O)cc1 | 0.205 | 0.354 | -0.159 | -0.583 | -1.4 | -0.83 | -0.0307 | 1.41 (inactive) | -0.753 | -0.204 |
| C[N+](C)(C)CCCC[C@@H]1NC(=O)[C@@H]2C[C@H](C(=O)NCCCCCCNC(=O)CS)[C@H](c3ccc(O)cc3)N2C1=O | 0.973 | -0.951 | -0.193 | 0.0372 | -1.41 | 0.801 | 1.47 | -0.338 (inactive) | -0.622 | 0.235 |
| NCCCCCNC(=O)[C@H]1C[C@H]2C(=O)N3CCC[C@H]3C(=O)N2[C@H]1c1ccc(O)cc1 | 1.39 | 1.06 | 0.197 | 0.457 | 0.698 | 1.62 | 1.23 | 0.0225 (inactive) | 1.52 | 0.399 |
| NC(=O)[C@@H]1[C@H]2C(=O)O[C@H](c3ccccc3)[C@H](c3ccccc3)N2[C@H](c2ccc(OCCO)cc2)[C@@]12C(=O)Nc1ccc(C#CC3=CCCCC3)cc12 | -0.342 | 0.18 | -0.125 | 1.18 | 1.23 | 1.11 | 1.16 | 1.15 (inactive) | 0.447 | -0.227 |
| COC(=O)C(CC#Cc1ccc2c(c1)[C@]1(C(=O)N2)[C@H](c2ccccc2OCCO)N2[C@H](c3ccccc3)[C@H](c3ccccc3)OC(=O)[C@H]2[C@@H]1C(N)=O)C(=O)OC | 1.88 | 0.726 | 0.255 | 0.774 | 0.806 | 1.69 | 1.32 | -1.84 (inactive) | 1.84 | 0.087 |
| O=C1OCCC=C[C@H]2OC34C=CCN(CCN5CCOCC5)C(=O)[C@H]3N(CCCCCO)C(=O)[C@@H]4C12 (stereo not given in full) | -0.391 | 1.84 | -0.203 | 0.0681 | -0.419 | 1.06 | 1.42 | -0.521 (inactive) | -0.324 | -0.0994 |
| CC(C)NC(=O)[C@@]1(Cc2ccccc2I)c2ccccc2C(=O)N(Cc2ccccc2Cl)[C@H]1c1ccc(CO)cc1 | 0.232 | 0.152 | 0.028 | 0.504 | 0.917 | 1.19 | 1.22 | -2.18 (inactive) | 0.237 | -0.0994 |
| C=CC[C@]1(C(N)=O)N=C(c2ccc(OCCCO)cc2)O[C@H]1c1ccccc1 | 0.966 | -0.148 | -0.0286 | -0.0773 | 0.494 | 1.92 | 1.29 | -1.59 (inactive) | -0.0521 | -0.0296 |
| CCN(CC)c1ccc(N2CC=CC34O[C@@H]5/C=C\CCC(C)OC(=O)C5[C@H]3C(=O)N(CCCCCO)[C@@H]4C2=O)cc1 (stereo not given in full) | -0.129 | -0.474 | -0.103 | -0.497 | -1.45 | -0.551 | -0.506 | 0.376 (inactive) | -0.284 | -0.37 |

Reference: PubChem BioAssay
